Shown are actives, neighbours in structure and some others; about 3.1% of the full set was active somewhere.
uPA generation: blocks generation of uPA at the cell surface; AID 540303; cell surface uPA generation assay, qHTS; Potency, µM (top dose mostly 38.3 µM), for inactives: at the highest dose activity change, negative = inhibition, usual class: inhibitors; actives 0.31% (n = 330,000); active = well fitted inhibition curve with a large enough effect; inconclusive = small, poorly fitted or top-dose-only effect; inactive = no such curve, though single readings can be large or run the other way; tested in mouse RAW 264.7 cells; also: potency is read from the fitted curve at half-maximal effect; % is scaled to controls: 0 for no effect and ±100 for the full control effect; nearly all actives have a fitted effect of over 55% in size
D3 ag: activates the human D3 dopamine receptor. P35462. D3R DiscoveRx beta-arrestin cells, luminescence, 90 min. max activation, %. actives 0.58% (n = 410,000). AID 652048; in the data active = max activation above about 30%; also: 0% is about no effect
Target sequence (P35462 whole entry, looked up): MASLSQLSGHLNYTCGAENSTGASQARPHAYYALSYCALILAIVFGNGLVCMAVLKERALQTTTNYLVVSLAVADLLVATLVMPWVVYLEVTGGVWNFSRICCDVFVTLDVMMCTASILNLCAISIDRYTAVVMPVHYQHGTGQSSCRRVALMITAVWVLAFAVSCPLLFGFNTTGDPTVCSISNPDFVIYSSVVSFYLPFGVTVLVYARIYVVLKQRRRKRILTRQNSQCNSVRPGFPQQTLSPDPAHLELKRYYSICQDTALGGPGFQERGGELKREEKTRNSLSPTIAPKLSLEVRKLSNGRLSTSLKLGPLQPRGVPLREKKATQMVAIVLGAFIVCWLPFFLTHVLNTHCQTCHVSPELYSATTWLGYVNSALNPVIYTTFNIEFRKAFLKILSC
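Cells at 1500/well, incubated overnight, then treated with pinned compounds (dopamine as control) for 90 min at 37 degrees C. DiscoveRx reagent added for 30 - 60 minutes at room temperature; luminescence read.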
RGS4 inh: blocks human RGS4-accelerated GTP hydrolysis; P49798; Transcreener GDP fluorescence polarization, RGS4-accelerated GTP hydrolysis; Potency, µM (highest dose often 114 µM), inactives show top-dose activity change, negative = inhibition, usual class: inhibitors; actives 0.039% (n = 390,000); active = well fitted inhibition curve with a large enough effect; inconclusive = small, poorly fitted or top-dose-only effect; inactive = no such curve, though single readings can be large or run the other way; also: potency is read from the fitted curve at half-maximal effect; % is scaled to controls: 0 for no effect and ±100 for the full control effect; nearly all actives have a fitted effect of over 75% in size
Target sequence (P49798 whole entry, looked up): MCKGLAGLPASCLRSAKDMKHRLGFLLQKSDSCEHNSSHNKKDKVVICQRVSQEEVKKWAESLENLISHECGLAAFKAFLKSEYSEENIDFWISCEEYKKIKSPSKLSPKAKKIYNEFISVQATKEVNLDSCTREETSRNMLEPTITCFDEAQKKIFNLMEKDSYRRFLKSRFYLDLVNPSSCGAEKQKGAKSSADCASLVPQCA
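MLSMR compounds (23 nl, pin-transferred) preincubated 10 min at room temperature with a 500nM (2x) first reagent, then RGS4 at 900nM (2x) plus Transcreener GDP mix added; fluorescence polarization (620/688 nm) read before and after 90 min at 30 °C.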
DRD3 antagonist: D3 dopamine receptor (human) antagonism; P35462; D3R cells, DiscoveRx beta-arrestin luminescence, antagonist mode; active compounds read low; max response, negative = inhibition, %; actives 2.5% (n = 360,000); in the data active = max response below about -50%; inconclusive = no clear call, values can overlap the other calls; also: % is scaled to controls: 0 for no effect and ±100 for the full control effect
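Cells plated overnight at 1500 cells/well, then exposed to library compounds with dopamine controls for 90 minutes at 37 degrees C. DiscoveRx reagent added for 30–60 minutes at room temperature; luminescence read, quantitative HTS format.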
An asterisk follows results filed as active; ? = inconclusive; / = no result shown; [ ] = dose if it differs, or a comment.

SMILES	uPA generation	D3 ag	RGS4 inh	DRD3 antagonist
COc1cc(/C=N/NC(=O)c2cccc(NC(=O)c3ccccc3C)c2)ccc1O	-9%	3	-9%	26
CCC(=O)N1CCc2cc(S(=O)(=O)NC(C(=O)NCc3ccc(F)cc3)C(C)C)ccc21 (configuration not stated)	2%	-2	-17%	-16
Cc1ccc(-n2ncc3c(NCCC4=CCCCC4)ncnc32)cc1	/	3	-6%	/
CCOC(=O)Cc1csc(NS(=O)(=O)c2ccc3c4c(cccc24)C(=O)N3CC)n1	-4%	0	-104%	-66*
O=C1C(Cc2ccccc2)Nc2ncnc(N3CCCCC3)c2N1Cc1ccc(Cl)cc1 (configuration not stated)	-12%	-45	-35%	-65*
CCc1ccccc1NC(=O)NC1CC2CCC(C1)N2Cc1ccco1 (configuration not stated)	6%	-17	19%	?
COc1ccc(-c2cn3c(n2)sc2cc(C(=O)NCc4cccc(F)c4)ccc23)cc1	/	6	-16%	/
COC(=O)C1=C[C@@H](C(=O)OC)C2C3=C(C(=O)[C@]2(C)NC(=O)c2ccccc2)[C@H](C)n2c(=O)n(C)c(=O)n2[C@@H]3C1 (some centres not stated)	/	/	6%	/
Cc1cc(=O)[nH]c(SCc2nc3ccccc3s2)n1	2%	-8	-10%	3
Cc1ccc(C(c2nnnn2Cc2cccs2)N2CCN(Cc3ccc4c(c3)OCO4)CC2)cc1 (configuration not stated)	-14%	-22	5%[11.4 µM]	-53*
COc1cc(-c2noc(CN3CCN(c4cccc(Cl)c4)CC3)n2)cc(OC)c1OC	/	0	19%	/
NC(=S)c1ccc[n+]([C@@H]2O[C@@H](COP(=O)([O-])OP(=O)(O)OC[C@H]3O[C@@H](n4cnc5c(N)ncnc54)[C@H](OP(=O)(O)O)[C@@H]3O)C(O)C2O)c1 (some centres not stated)	/	/	27µM*	/
O=[N+]([O-])c1ccccc1OCCCN1CCOCC1	/	-45	-7%	?
Cc1cc(C)c2nc(N3CCN(C)CC3)c(C#N)cc2c1	1%	-13	9%[11.4 µM]	-24
NC(=O)NC(Cc1ccccc1)C(=O)N1CCN(S(=O)(=O)c2ccc(Cl)cc2)CC1 (configuration not stated)	4%	-6	-12%	-68*
CC(C)C(=O)NCC(c1ccc2c(c1)OCO2)N1CCN(c2ccccc2F)CC1 (configuration not stated)	/	-21	20%	/
COc1ccc(-n2ncc3c(N(C)C4CCCCC4)ncnc32)cc1	?	6	11%	44
C=CCN1CCN(C(=O)c2oc3ccccc3c2C)CC1	-5%	-11	-32%	-61*
CCCCc1c(-c2ccccc2OC)ncn1Cc1cccc(-c2ccccc2)c1	/	-21	/	-108*
CN(C)CCCN(C(=O)CCSc1ccccc1)c1nc2cc3c(cc2s1)OCO3	-2%	-35	7%	-50*
NC(=O)CCN1CCCCC1	4%	0	35%	3
CC(C)(C)C(=O)c1c(N)[nH]c(C(=O)c2ccccc2)c1-c1ccccc1Br	/	-5	/	-13
CC(C)OC(=O)c1c(NC(=O)c2cccc(C(F)(F)F)c2)sc2c1CCCC2	/	3	-20%	/
Oc1ccc(Cl)cc1CNCc1ccc(Cl)nc1	-18%	-62	-3%	-65*
O=C(/C=C/c1ccccc1)NC(=S)NNC(=O)Cc1cccs1	-1%	-5	-19%	-72*
SMILES	uPA generation	D3 ag	RGS4 inh	DRD3 antagonist
O=c1oc(-c2cccc(Cl)c2)nc2c1cnn2-c1ccccc1	-4%	-4	8%	-23
Cc1ccccc1CS(=O)(=O)c1ncc(Cl)c(C(=O)Nc2ccc(F)cc2)n1	?	-2	-4%	-84*
CN[C@H]1C[C@H]2c3[nH]c4ccc(-c5cccc(C)c5)cc4c3CCN2C[C@H]1[C@H](C)O	/	-5	/	2
CCN(CC)CCOc1ccc(Br)cc1	5%	-31	25%	-119*
CCN1CCCC1CNC(=O)c1ccccc1Cl (configuration not stated)	4%	-24	-51%	-25
CCN(CC)CCN(Cc1cc2cc(C)c(C)cc2[nH]c1=O)C(=S)NCc1ccco1	-5%	-27	-24%	-72*
COc1cc(/C=C(\C#N)C(=O)c2ccc(O)c(O)c2)cc(I)c1O	?	40*	?	0
CN(C)CC(O)Cn1c2ccc(Br)cc2c2cc(Br)ccc21 (configuration not stated)	/	/	0.67µM*	/
COc1ccc(C(=O)O/N=C(\N)c2ccccc2)c(OC)c1	4µM*	1	-1%	6
COc1ccc(-n2nc(C(=O)Nc3cc(C)ccn3)c3c4ccccc4n(C)c3c2=O)cc1	/	2	4%	/
O=C(NCCN1CCN(c2ccccc2)CC1)C1CCN(S(=O)(=O)c2cccs2)CC1	3%	46*	-3%[11.4 µM]	-27
O=C1C(Cc2ccccc2)Nc2ncnc(N3CCOCC3)c2N1Cc1ccc(Br)cc1 (configuration not stated)	-2%	-27	4%	-66*
c1ccc2c(c1)-c1nc3ccccc3cc1C2N1CCCCC1 (configuration not stated)	/	-5	/	0
Cc1ccc2oc(C(=O)Nc3ccc(S(=O)(=O)Nc4nccc(C)n4)cc3)cc(=O)c2c1	/	-10	24%	/
CCOC(=O)[C@H](CCc1ccccc1)N[C@@H](C)C(=O)N1CCC[C@@H]1C(=O)O	1%	74*	10%	18
Cc1ccc(C(=O)NC2CC3CCC(C2)N3Cc2ccco2)cc1 (configuration not stated)	-1%	-10	-21%	-28
CC(C)NC(=O)c1cc2c(Cl)nc3ccccc3c2s1	/	4	-6%	/
COc1ccc2cc(C(=O)Nc3ccc(O)cc3)sc(=O)c2c1OC	-12%	-25	?	-21
CCOc1ccc(CCNC(=O)c2cc3c(-c4ccccc4F)nn(C)c3s2)cc1OCC	/	27	-5%	/
Cc1occc1-c1nnc(SCC(=O)Nc2nc3ccccc3s2)o1	11%	24	28%	-103*
COc1ccc(C(CNC(=O)CCOc2ccccc2)N(C)C)cc1 (configuration not stated)	/	-52	10%	-76*
Cc1ccc2c(c1)C(=O)C(=O)N2CCOc1ccccc1	-2%	-20	-28%	-29
COc1ccc(-c2noc3c2-c2nc(-c4ccc(Cl)cc4)sc2CC3)cc1	0%	2	-8%	-18
COc1cc(-c2cc3nc(NCCOc4ccccc4)ccn3n2)cc(OC)c1OC	/	5	/	20

From PubChem
